Experimental data as given in PubChem BioAssay.
Activity calls are given as the source filed them.

Experiments:
[1] = optical density shifts of acrAB sulA E. coli – strain DRC41, OD650, 48 h, E. coli filamentation inducer project, primary screen (AID 1152); conditions: higher = more signal, called active from +8 up or from −8 down;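 also: E. coli MC1000 strain DRC41 lacking acrAB efflux pump and sulA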
[2] = probe aLefty1 binding on compound microarray – biochemical, small-molecule microarray, 635/667 nm fluorescence, primary screen (AID 1153); conditions: higher = more signal;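 also: score merges spot fluorescence with signal-to-noise ratio from the scanned slide images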
[3] = plasmodial surface anion channel blockers, osmotic lysis – cell-based, P. falciparum Indochina, OD700, 1 h, primary screen (AID 1154); conditions: P. falciparum Indochina infected RBC osmotic lysis, higher = more signal, called active from +8 up or from −8 down
[4] = plasmodial surface anion channel blockers, osmotic lysis – cell-based, P. falciparum Indochina, OD700, 2 h, primary screen (AID 1155);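 also: lysis reports solute entry through the parasite surface anion channel PSAC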; conditions: P. falciparum Indochina infected erythrocytes, higher = more signal, called active from +8 up or from −8 down
[5] = changes in parasitized red cell lysis, either direction – P. falciparum Indochina, OD700, 3 h, PSAC antagonist project, primary screen (AID 1156); conditions: P. falciparum-infected erythrocytes, osmotic lysis, higher = more signal, called active from +8 up or from −8 down
[6] = plasmodial surface anion channel blockers, osmotic lysis – cell-based, P. falciparum Indochina, OD700, 18 h, primary screen (AID 1157); conditions: P. falciparum Indochina infected erythrocytes, osmotic lysis OD700, 18 h; higher = more signal, called active from +8 up or from −8 down
[7] = S6 kinase pathway phospho-S6 level changes – cell-based, A549, cytoblot, luminescence, serum-stimulated, primary screen (AID 1158); conditions: 5 h, higher = more signal;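 also: serum-stimulated A549 lung adenocarcinoma cells; signal is phosphorylated S6 detected by cytoblot immunostaining with HRP secondary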
[8] = molecular target: NADPH oxidase 2 (Homo sapiens) (UniProt P04839); assay: compounds shifting NOX2 Amplex Red fluorescence – cell-based, HEK293-NOX2, PMA-stimulated, NOX inhibitor project, primary screen (AID 1159); conditions: 45 min, higher = more signal, called active from +8 up or from −8 down; also: test concentration not given here
Chain of NADPH oxidase 2 (Homo sapiens) (P04839 whole entry, looked up): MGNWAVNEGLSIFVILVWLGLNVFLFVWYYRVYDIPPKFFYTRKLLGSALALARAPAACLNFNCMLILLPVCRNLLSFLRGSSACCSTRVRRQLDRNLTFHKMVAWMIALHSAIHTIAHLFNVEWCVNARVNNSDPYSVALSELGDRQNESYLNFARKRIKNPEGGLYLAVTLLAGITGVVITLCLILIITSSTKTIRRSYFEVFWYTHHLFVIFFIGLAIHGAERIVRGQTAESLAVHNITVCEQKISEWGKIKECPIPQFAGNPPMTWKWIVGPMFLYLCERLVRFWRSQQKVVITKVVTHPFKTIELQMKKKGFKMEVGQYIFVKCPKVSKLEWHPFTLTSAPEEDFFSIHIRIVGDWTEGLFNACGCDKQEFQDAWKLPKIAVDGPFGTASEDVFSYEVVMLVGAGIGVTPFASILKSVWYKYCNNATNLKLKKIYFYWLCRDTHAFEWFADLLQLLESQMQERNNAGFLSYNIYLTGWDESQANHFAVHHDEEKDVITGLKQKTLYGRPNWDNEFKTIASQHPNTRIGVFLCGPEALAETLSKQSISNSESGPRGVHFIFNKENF

[9] = molecular target: NADPH oxidase 4 (Homo sapiens) (UniProt Q9NPH5); assay: compounds shifting NOX4 Amplex Red fluorescence – cell-based, HEK293-NOX4, tetracycline-induced, NOX inhibitor project, primary screen (AID 1160); conditions: HEK293-NOX4, Amplex Red H2O2 fluorescence, 45 min; higher = more signal, called active from +8 up or from −8 down
Chain of NADPH oxidase 4 (Homo sapiens) (Q9NPH5 whole entry, looked up): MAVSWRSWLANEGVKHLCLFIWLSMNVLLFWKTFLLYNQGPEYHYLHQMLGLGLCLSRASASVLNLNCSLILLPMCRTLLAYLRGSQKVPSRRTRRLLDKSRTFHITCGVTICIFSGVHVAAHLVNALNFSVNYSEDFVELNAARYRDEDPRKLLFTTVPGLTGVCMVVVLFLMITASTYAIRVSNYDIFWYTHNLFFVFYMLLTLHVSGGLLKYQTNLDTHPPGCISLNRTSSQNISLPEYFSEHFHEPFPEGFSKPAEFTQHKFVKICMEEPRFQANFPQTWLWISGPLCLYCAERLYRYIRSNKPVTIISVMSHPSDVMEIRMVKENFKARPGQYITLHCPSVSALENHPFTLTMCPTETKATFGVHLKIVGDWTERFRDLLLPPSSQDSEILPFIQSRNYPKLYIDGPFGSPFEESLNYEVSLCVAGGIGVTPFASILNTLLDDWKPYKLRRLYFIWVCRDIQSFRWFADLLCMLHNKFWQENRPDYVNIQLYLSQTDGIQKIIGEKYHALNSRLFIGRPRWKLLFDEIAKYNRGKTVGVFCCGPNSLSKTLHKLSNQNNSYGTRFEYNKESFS

[10] = molecular target: NADPH oxidase 5 (Homo sapiens) (UniProt Q96PH1); assay: compounds shifting NOX5 Amplex Red fluorescence – cell-based, HEK293-NOX5, NOX inhibitor project, primary screen (AID 1161); conditions: HEK293-NOX5, ionomycin, 45 min, higher = more signal
Chain of NADPH oxidase 5 (Homo sapiens) (Q96PH1 whole entry, looked up): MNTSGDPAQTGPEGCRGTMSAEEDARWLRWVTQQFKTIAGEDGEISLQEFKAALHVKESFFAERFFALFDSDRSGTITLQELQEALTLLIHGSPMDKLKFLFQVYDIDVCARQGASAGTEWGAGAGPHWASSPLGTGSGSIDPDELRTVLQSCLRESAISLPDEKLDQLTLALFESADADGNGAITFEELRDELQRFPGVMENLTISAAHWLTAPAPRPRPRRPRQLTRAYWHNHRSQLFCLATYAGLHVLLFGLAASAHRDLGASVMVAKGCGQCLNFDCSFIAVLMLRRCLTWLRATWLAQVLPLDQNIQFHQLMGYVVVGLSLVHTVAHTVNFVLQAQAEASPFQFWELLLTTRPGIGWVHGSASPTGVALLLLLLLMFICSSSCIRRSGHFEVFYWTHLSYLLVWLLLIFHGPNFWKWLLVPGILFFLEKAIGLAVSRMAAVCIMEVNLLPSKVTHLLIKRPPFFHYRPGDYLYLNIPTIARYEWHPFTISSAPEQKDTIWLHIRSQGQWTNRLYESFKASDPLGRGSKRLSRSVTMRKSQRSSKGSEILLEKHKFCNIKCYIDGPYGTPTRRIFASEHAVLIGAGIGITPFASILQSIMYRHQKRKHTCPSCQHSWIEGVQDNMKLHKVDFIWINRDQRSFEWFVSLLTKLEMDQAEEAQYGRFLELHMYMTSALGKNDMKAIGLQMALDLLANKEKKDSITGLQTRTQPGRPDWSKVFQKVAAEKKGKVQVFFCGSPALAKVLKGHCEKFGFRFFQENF

[11] = compound effects on lung adenocarcinoma cell viability – A549, calcein-AM fluorescence, 48 h, basal, profiling panel (AID 1162); conditions: higher = more signal; also: test concentration not given here
[12] = compound effects on differentiated 3T3-L1 adipocyte viability – cell-based, 3T3-L1 adipocytes, calcein-AM fluorescence, 48 h, basal, profiling panel (AID 1163); conditions: 3T3-L1 adipocytes viability, higher = more signal; also: test concentration not given here
[13] = compound effects on hepatocellular carcinoma cell viability – HepG2, calcein-AM fluorescence, 48 h, basal, profiling panel (AID 1164); conditions: higher = more signal; also: test concentration not given here
[14] = compound effects on multiple myeloma cell viability – MM1S, calcein-AM fluorescence, 48 h, basal, profiling panel (AID 1165); conditions: higher = more signal; also: test concentration not given here
[15] = calcein-AM signal in unstimulated myeloma cells – cell-based, calcein-AM fluorescence, 48 h, PK04 Diversity Set, profiling panel (AID 1166); conditions: RPMI8226 myeloma viability, higher = more signal;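 also: cells grown under basal conditions without added stimulus; test concentration not given here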
[16] = JC-1 mitochondrial signal, unstimulated HepG2 cells – cell-based, JC-1 fluorescence, 24 h, 100 nL compound, profiling panel (AID 1167); conditions: HepG2 mitochondrial potential, higher = more signal; also: test concentration not given here
[17] = JC-1 mitochondrial signal, unstimulated adipocytes – cell-based, JC-1 fluorescence, 3T3-L1 adipocytes, 24 h, 100 nL compound, profiling panel (AID 1168); conditions: JC-1 mitochondrial fluorescence, higher = more signal, called active from +8 up or from −8 down; also: test concentration not given here
[18] = JC-1 mitochondrial signal, unstimulated myeloma cells – cell-based, JC-1 fluorescence, RPMI8226, 24 h, 100 nL compound, profiling panel (AID 1169); conditions: JC-1 mitochondrial potential fluorescence, higher = more signal; also: test concentration not given here
[19] = JC-1 mitochondrial signal, unstimulated MM1S myeloma – cell-based, JC-1 fluorescence, 24 h, 100 nL compound, profiling panel (AID 1170); conditions: MM1S mitochondrial potential, higher = more signal; also: test concentration not given here
[20] = resazurin metabolic signal in A549 cells – cell-based, resazurin fluorescence, 24 h, PK04 Diversity Set, profiling panel (AID 1171); conditions: A549 viability, higher = more signal, called active from +8 up or from −8 down; also: test concentration not given here

Row | SMILES | z-score [1] | composite z-score [2] | z-score [3] | z-score [4] | z-score [5] | z-score [6] | z-score [7] | z-score [8] | z-score [9] | z-score [10] | z-score [11] | z-score [12] | z-score [13] | z-score [14] | z-score [15] | z-score [16] | z-score [17] | z-score [18] | z-score [19] | z-score [20]
1 | CC(C)C[C@H]1NC(=O)[C@@H](C)NC(=O)[C@@]23C(=O)N[C@@H](Cc4ccccc4)C2[C@H](C)[C@@]2(C)O[C@H]2C3/C=C/C/C=C\CNC1=O (stereo not given in full) | -0.743 (inactive) | -0.431 | 0.522 (inactive) | -0.437 (inactive) | -0.435 (inactive) | -0.111 (inactive) | -0.175 | -0.115 (inactive) | 1.11 (inactive) | 0.407 | 0.65 | 0.305 | -0.363 | -0.256 | -0.64 | -0.553 | 0.023 (inactive) | 0.471 | 0.191 | -0.0639 (inactive)
2 | COCCOC(=O)N1C(=O)[C@@]2(c3cc(C#CCCO)ccc31)[C@H](c1ccccc1OCCO)N1[C@H](c3ccccc3)[C@H](c3ccccc3)OC(=O)[C@H]1[C@@H]2C(=O)N1CCc2cc(OC)c(OC)cc2C1 | 0.891 (inactive) | 0.265 | 2.43 (inactive) | 1.97 (inactive) | 0.276 (inactive) | 1.12 (inactive) | 0.199 | 1.15 (inactive) | 1.15 (inactive) | 0.0359 | 1.14 | 0.251 | 1.37 | 0.713 | 0.503 | 1.13 | 0.808 (inactive) | -0.361 | -1.04 | 0.646 (inactive)
3 | COCCCNC(=O)[C@@H]1c2ccccc2C(=O)N(C2CCCCC2)[C@H]1c1ccc(CO)cc1 | 0.416 (inactive) | 0.0839 | 0.794 (inactive) | -0.0928 (inactive) | 0.65 (inactive) | -0.51 (inactive) | 2.35 | 0.422 (inactive) | -1.61 (inactive) | -0.915 | 1.83 | 1.15 | 1.05 | 0.777 | -0.559 | 2.49 | -0.154 (inactive) | 0.107 | -1.17 | 1.19 (inactive)
4 | COCCCNC(=O)[C@@]1(Sc2ccc(C)cc2)CC(=O)N(C2CCCCC2)[C@@H]1c1ccc(CO)cc1I | -0.251 (inactive) | -0.649 | 4.53 (inactive) | 0.678 (inactive) | 0.0232 (inactive) | 0.5 (inactive) | -0.0285 | 0.625 (inactive) | -0.102 (inactive) | 1.43 | 0.564 | -0.363 | 0.0565 | -2.54 | -2.33 | 0.634 | -0.201 (inactive) | -0.126 | -1.24 | 0.804 (inactive)
5 | COc1ccc(CCNC(=O)[C@@]2(Sc3ccc(C)cc3)CC(=O)N(Cc3cc(C(F)(F)F)cc(C(F)(F)F)c3)[C@@H]2c2ccc(CO)cc2)cc1 | -0.601 (inactive) | 0.469 | 1.54 (inactive) | 0.518 (inactive) | 0.0927 (inactive) | -0.0392 (inactive) | 0.0684 | -0.626 (inactive) | 0.539 (inactive) | 1.02 | -0.147 | 0.7 | -0.29 | -0.305 | -0.24 | 0.016 | -0.563 (inactive) | 1.15 | -0.145 | 0.423 (inactive)
6 | C=CCNC(=O)[C@@H]1[C@H]2C(=O)O[C@H](c3ccccc3)[C@H](c3ccccc3)N2[C@H](c2ccc(O)cc2)[C@@]12C(=O)Nc1ccc(C#CC3(O)CCCCCC3)cc12 | -0.418 (inactive) | -0.196 | 2.35 (inactive) | 0.275 (inactive) | 0.0479 (inactive) | 0.778 (inactive) | -0.339 | 0.948 (inactive) | 0.534 (inactive) | 1.19 | -1.04 | 0.889 | -0.522 | -1.67 | -3.93 | -2.28 | -0.41 (inactive) | -0.748 | -0.188 | 0.0696 (inactive)
7 | COc1cccc(C[C@H]2C[C@@H](CO[Si](C(C)C)(C(C)C)C(C)C)N3C(=O)[C@@]4(C(C)=O)O[C@@]23[C@@H]2C(=O)N(C)C(=O)[C@@H]24)c1 | -0.848 (inactive) | -0.0061 | 1.31 (inactive) | 0.576 (inactive) | -0.176 (inactive) | 0.0375 (inactive) | -0.669 | -0.175 (inactive) | 0.746 (inactive) | 0.181 | -2.05 | 0.202 | -0.342 | -1.9 | -1.38 | -1.64 | 1.29 (inactive) | -0.846 | -0.661 | 0.712 (inactive)
